Among the data in PubChem BioAssay (NCATS) are Potency, activity change, negative = inhibition and activity, negative = inhibition values, retold here.

Assay [1] concerns the target Lysosomal acid glucosylceramidase (Homo sapiens) (UniProt P04062). In words: Glucocerebrosidase-p2 (AID 348; in the data active = potency below about 10 µM; note: potency is the fitted concentration of half-maximal effect). To be noted: purified GBA, blue fluorogenic substrate, 40 min. The method in brief:
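Compounds titrated from 0.6 nM upwards against 0.2 nM enzyme in pH 5.9 citric acid/KH2PO4, taurocholate, tween-20; blue fluorogenic substrate 80 uM, 40 min room temperature, stopped and read Ex 365/Em 440 for AC50.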

Assay [2] in a line: AP1 Signaling Pathway (AID 357).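 Note: ME-180 reporter cells stimulated with EGF at its EC50 level; % is set by controls: 0 for no effect and ±100 for the full control effect.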 As to conditions: ME-180 AP-1-bla reporter, EGF-induced, beta-lactamase ratio, 5 h; at 7.69 µM (top of the series) unless noted. The essentials:
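In this screen, ME-180 cells in Opti-MEM with 0.5% dialyzed FBS received EC50 EGF and compound titrations for 5 h. AP-1 reporter beta-lactamase was detected via CCF4 ratio, giving AC50 for positive and negative modulators.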

Assay [3] in a line: NFAT Signaling Pathway (AID 444).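 Note: carbachol stimulus at about its EC50 of 1 µM final; % is set by controls: 0 for no effect and ±100 for the full control effect.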 To be noted: Jurkat NFAT-bla M1, carbachol, beta-lactamase ratio, 5 h; at 7.69 µM (top of the series) unless noted. The essentials: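 Jurkat cells carrying an NFAT-driven β-lactamase reporter and co-transfected muscarinic M1 receptor were treated with compound plus carbachol (1 uM final, an EC50 level) for 5 h at 37 °C. CCF4 loading followed for 1 h at RT; 460/530 nm ratio gave %activity.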

Assay [4] in a line: Stat Signaling Pathway (AID 446).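 Note: ME-180 cervical cancer cells given 40 pM IL-6 alongside compound; SIE-controlled beta-lactamase reporter measured as 460/530 nm FRET emission ratio; % is set by controls: 0 for no effect and ±100 for the full control effect.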 As to conditions: ME-180 (cervical carcinoma) SIE beta-lactamase reporter, IL-6 stimulated, 5 h; at 7.69 µM (top of the series) unless noted. The essentials:
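ME-180 SIE-bla cells; overnight plating; cpd + IL-6 40 pM, 5 h, 37 C; LiveBLAzer 2.5 h RT; 460/530 nm emission ratio. Normalized to 300 pM IL-6 and 125 nM JAK inhibitor controls.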

For assay [5], the target named is Glucocorticoid receptor (Homo sapiens) (UniProt P04150). Nature of the assay: GR-GFP Redistribution (AID 450;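 active = compounds whose dose series gives a full or clear partial fitted curve of increased nuclear translocation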; note: potency is the fitted concentration of half-maximal effect). To be noted: U2OS GR-GFP nuclear translocation, laser cytometry, 2 h.
Sequence of Glucocorticoid receptor (Homo sapiens) (P04150 whole entry, looked up): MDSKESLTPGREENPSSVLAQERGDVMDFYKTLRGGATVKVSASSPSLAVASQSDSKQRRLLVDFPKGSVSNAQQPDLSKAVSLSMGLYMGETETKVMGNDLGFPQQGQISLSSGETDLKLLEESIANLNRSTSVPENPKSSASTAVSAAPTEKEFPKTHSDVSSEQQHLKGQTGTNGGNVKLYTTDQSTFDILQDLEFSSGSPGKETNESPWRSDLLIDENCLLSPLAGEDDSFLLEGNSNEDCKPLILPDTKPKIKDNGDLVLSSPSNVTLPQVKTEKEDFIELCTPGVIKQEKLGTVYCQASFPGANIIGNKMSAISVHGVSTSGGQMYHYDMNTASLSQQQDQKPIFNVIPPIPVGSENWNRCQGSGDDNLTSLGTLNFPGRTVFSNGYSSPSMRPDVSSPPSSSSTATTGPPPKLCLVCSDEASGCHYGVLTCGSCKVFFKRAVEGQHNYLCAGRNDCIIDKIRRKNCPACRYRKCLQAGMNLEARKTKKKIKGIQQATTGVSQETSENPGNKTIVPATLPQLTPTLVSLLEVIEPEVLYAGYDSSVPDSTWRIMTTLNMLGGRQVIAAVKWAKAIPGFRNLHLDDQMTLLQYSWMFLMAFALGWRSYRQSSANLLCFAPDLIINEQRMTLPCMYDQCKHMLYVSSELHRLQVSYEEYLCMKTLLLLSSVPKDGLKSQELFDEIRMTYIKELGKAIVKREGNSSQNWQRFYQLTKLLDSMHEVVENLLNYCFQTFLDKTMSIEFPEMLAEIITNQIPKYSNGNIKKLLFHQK
Assay [6] has the same target. Nature of the assay: GR-EFC Redistribution (AID 451; calls by dose curve; note: potency is the fitted concentration of half-maximal effect). As to conditions: CHO-K1 GR-EFC translocation, beta-gal luminescence, 2 h. The essentials:
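CHO-K1 cells stably expressing nuclear-localized β-gal enzyme acceptor and GR fused C-terminally to the enzyme donor fragment; ligand-driven nuclear translocation restores β-gal by complementation. Compounds titrated up to 46 uM final, 2 h at 37 °C; luminescence read.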

In assay [7] the target is Mitogen-activated protein kinase 10 (Mus musculus) (UniProt Q61831). In words: JNK3 AlphaScreen Assay (AID 530).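 Note: kinase came from lysate of stimulated human HepG2 cells; % is set by controls: 0 for no effect and ±100 for the full control effect.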 To be noted: JNK3 lysate, c-Jun phosphorylation; series mostly up to 11.4 µM. The essentials: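 JNK3 came from HepG2 lysates pre-activated with IL-1beta and TNF-alpha and phosphorylated biotinylated GST-cJun (1-79) at 10 uM ATP, pH 7.6, room temperature. Compounds were titrated. AlphaScreen signal used anti-phospho-cJun (Ser73) antibody.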
For orientation: In Alpha technology, singlet oxygen from a donor bead excites a nearby acceptor bead.

The target of assay [8] is 3',5'-cyclic-AMP phosphodiesterase 4B (Homo sapiens) (UniProt Q07343). In words: qHTS Assay for Inhibitors of PDE-IV (AID 607; active = well fitted activation curve with a large enough effect in the main read-out, with a control signal flat, not every such curve was filed as active; note: % of control where 0% means no effect). To be noted: HEK293 ACTOne CNG channel cells, membrane potential fluorescence; series mostly up to 22.9 µM. The method in brief: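 ACTOne HEK293 cells carry a modified cAMP-gated CNG channel and express endogenous PDE4; plated 1000 cells/well, compounds up to 22.9 uM final. Membrane-potential dye fluorescence (ex 535/em 590) was read; parental cells received 10 uM forskolin + 100 uM RO 20-1724.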
Sequence of 3',5'-cyclic-AMP phosphodiesterase 4B (Homo sapiens) (Q07343 whole entry, looked up): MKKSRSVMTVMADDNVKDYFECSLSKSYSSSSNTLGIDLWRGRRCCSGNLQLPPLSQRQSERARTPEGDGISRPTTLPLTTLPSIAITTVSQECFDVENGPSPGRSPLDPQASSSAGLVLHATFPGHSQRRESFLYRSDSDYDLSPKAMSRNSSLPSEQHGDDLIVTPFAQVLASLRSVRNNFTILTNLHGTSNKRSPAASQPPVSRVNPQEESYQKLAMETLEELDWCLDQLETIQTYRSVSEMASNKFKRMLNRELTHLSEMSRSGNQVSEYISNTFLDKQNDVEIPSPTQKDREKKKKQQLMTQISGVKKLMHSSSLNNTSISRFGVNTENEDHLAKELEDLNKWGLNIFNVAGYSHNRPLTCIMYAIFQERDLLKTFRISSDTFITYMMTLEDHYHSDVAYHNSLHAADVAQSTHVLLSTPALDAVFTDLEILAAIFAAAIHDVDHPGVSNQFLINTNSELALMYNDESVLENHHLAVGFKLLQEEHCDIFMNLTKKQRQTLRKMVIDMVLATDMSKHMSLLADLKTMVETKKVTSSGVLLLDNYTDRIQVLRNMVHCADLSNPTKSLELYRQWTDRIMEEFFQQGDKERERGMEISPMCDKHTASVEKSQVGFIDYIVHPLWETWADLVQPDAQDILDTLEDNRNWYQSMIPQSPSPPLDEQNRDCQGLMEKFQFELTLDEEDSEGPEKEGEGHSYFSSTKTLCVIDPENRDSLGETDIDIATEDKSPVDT
In general terms: qHTS replaces the single test concentration by a dilution series.

Assay [9] has as its target Cytochrome P450 2C9 (Homo sapiens) (UniProt P11712). Nature of the assay: qHTS Assay for Inhibitors and Substrates of Cytochrome P450 2C9 (AID 883; active = well fitted curve in the direction sought with a large enough effect; an effect the other way counts as inactive or inconclusive; note: potency is the fitted concentration of half-maximal effect; nearly all actives have a fitted effect of over 60% in size). As to conditions: recombinant CYP2C9, luciferin-H luminescence, 60 min; series mostly up to 11.4 µM. The method in brief: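 CYP2C9 deoxyluciferin hydroxylation, 37C, 60 min with NADPH regeneration; 10nM enzyme, 100uM Luciferin-H (KM). Glo detection reagent stopped reaction; luminescence normalized to sulphaphenazole (57uM) full inhibition.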

Assay [10] addresses Cytochrome P450 3A4 (Homo sapiens) (UniProt P08684). Nature of the assay: qHTS Assay for Inhibitors and Substrates of Cytochrome P450 3A4 (AID 884; active = well fitted curve in the direction sought with a large enough effect; an effect the other way counts as inactive or inconclusive; note: % is set by controls: 0 for no effect and ±100 for the full control effect; nearly all actives have a fitted effect of over 50% in size). To be noted: recombinant CYP3A4, Luciferin-PPXE luminescence; series mostly up to 57.1 µM. The method in brief: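 20 nM human CYP3A4 with 25 uM Luciferin-PPXE (at KM) in 200 mM KPO4, preincubated 10 min with compound; NADPH regeneration started a 60 min RT reaction. Luciferin detected by luminescence, normalized to 57 uM ketoconazole as full inhibition.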

The target is the same in assay [11]. In words: qHTS Assay for Activators of Cytochrome P450 3A4 (AID 885; active = well fitted curve in the direction sought with a large enough effect; an effect the other way counts as inactive or inconclusive; note: potency is the fitted concentration of half-maximal effect; nearly all actives have a fitted effect of over 65% in size). To be noted: recombinant CYP3A4, Luciferin-PPXE luminescence, 60 min; series mostly up to 11.4 µM. The essentials:
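20nM CYP3A4 + 25uM Luciferin-PPXE (=KM), 200mM KPO4; cpd 10 min RT; NADPH regen, 60 min RT; stop w/ detection buffer, 20 min; luminescence. Normalized to 57 uM ketoconazole.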

Each structure is given as a SMILES string. Unmarked numbers belong to inactive results. Inconclusive results are not listed. The source made the active and inactive calls. Unless noted, calls come from the whole dose curve; as a rule, active = well fitted curve in either direction with a large enough effect (not every such curve was filed as active); inconclusive = small, poorly fitted or top-dose-only effect, or another doubt; inactive = flat fitted curve, though single readings scatter.

Sequence of Lysosomal acid glucosylceramidase (Homo sapiens) (P04062 whole entry, looked up): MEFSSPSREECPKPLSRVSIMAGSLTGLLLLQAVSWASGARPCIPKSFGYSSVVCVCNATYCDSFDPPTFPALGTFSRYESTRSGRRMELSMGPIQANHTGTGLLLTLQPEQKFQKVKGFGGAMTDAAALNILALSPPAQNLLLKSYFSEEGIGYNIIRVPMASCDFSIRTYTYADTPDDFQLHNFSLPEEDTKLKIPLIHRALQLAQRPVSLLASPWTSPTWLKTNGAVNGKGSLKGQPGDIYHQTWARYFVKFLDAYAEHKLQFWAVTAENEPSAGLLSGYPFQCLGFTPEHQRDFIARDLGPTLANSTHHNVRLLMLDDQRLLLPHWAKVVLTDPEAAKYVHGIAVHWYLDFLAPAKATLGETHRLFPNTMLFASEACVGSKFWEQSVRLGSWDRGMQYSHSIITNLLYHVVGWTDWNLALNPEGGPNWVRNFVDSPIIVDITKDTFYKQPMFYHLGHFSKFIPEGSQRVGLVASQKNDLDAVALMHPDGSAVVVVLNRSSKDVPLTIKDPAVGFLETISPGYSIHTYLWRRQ
Sequence of Cytochrome P450 3A4 (Homo sapiens) (P08684 whole entry, looked up): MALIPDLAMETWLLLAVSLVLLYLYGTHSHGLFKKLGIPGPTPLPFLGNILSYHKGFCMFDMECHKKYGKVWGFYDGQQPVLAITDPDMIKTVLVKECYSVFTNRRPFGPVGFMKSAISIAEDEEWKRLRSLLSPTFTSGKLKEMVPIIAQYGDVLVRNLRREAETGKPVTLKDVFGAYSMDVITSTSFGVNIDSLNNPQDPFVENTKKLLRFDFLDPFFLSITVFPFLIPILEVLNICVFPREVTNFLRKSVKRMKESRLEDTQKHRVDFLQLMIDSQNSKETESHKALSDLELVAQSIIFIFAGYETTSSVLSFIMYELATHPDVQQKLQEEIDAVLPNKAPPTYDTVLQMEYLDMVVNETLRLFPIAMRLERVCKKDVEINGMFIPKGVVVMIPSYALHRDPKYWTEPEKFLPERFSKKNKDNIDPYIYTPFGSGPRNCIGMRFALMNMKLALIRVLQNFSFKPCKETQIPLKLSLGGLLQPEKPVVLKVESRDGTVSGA
Sequence of Cytochrome P450 2C9 (Homo sapiens) (P11712 whole entry, looked up): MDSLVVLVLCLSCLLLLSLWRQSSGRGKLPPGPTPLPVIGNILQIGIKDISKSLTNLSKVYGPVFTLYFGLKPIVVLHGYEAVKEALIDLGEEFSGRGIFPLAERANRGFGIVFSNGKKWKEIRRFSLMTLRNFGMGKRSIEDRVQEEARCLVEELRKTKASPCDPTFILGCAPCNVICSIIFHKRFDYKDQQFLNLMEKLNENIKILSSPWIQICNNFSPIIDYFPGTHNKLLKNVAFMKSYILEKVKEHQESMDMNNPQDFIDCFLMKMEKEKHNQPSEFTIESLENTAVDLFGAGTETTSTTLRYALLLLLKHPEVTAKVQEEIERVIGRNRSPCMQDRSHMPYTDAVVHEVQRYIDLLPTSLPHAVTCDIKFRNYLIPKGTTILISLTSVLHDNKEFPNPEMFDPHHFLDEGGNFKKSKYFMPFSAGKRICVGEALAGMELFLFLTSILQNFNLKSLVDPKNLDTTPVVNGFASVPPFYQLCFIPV

For `O=C(O)c1ccc(C(=O)O)c(C(=O)Nc2ccc3c(c2)Cc2ccccc2-3)c1`, the figures for the Potency in assay [1], in [5] and in assay [6] were above 11.4 µM, above 46 µM and above 9.22 µM, respectively. The activity change, negative = inhibition is 5.18% in [2] and 4.14% in [3]. In assay [4], the activity, negative = inhibition is -0.756%. Further, the Potency entry in [7] and in assay [8] was “inactive” throughout.
Regarding `Cc1cc(N2CCOCC2)nc2ccc(Cc3ccc4nc(N5CCOCC5)cc(C)c4c3)cc12`, the Potency in assay [1] was 6.83 µM (active); in [5] it was above 46 µM; in assay [6], above 9.22 µM; in assay [9], 3.98 µM (active); in assay [11], 3.16 µM (active). Besides, the activity change, negative = inhibition in assay [2] was -21.7%; in assay [3] it was -6.47%; in assay [10] it was 91.2% [at 11.4 µM]. In addition, the activity, negative = inhibition in assay [4] is -14.5%. In addition, the Potency result in assay [7] and in [8] was “inactive” in each case.
Regarding `CC(=O)[C@H]1CC[C@@H]2[C@]1(C)CC=C1[C@]23C=C[C@]2(C[C@H](O)CC[C@@]12C)[C@H](C(=O)O)[C@@H]3C(=O)O`, the Potency is above 11.4 µM in assay [1], above 46 µM in assay [5] and above 9.22 µM in assay [6]. Further, the results for the activity change, negative = inhibition in [2] and in assay [3] were -6.74% and 13%, respectively. The activity, negative = inhibition in assay [4] was 3.06%. The Potency result in assay [7] and in assay [8] was “inactive” in each case.
Take `C(CCc1nnc2c(n1)CCCC2)Cc1nnc2c(n1)CCCC2`: the values for the Potency in assay [1], in assay [5] and in [6] were above 11.4 µM, above 46 µM and above 9.22 µM, respectively. For the same molecule, the activity change, negative = inhibition is 6.86% in assay [2] and -8.87% in [3]. The activity, negative = inhibition in assay [4] was 0.257%. The Potency result in assay [7] and in assay [8] was “inactive” throughout.
For the molecule `CC(C)[C@H](N=Cc1ccccc1O)C(=O)O`, the Potency in assay [1] is above 11.4 µM; in assay [5] it was above 46 µM; in [6] it was above 9.22 µM. Further, the activity change, negative = inhibition in assay [2] is -4.87%; in [3], 4.44%. In addition, in [4], the activity, negative = inhibition was -0.012%. Moreover, the Potency entry in assay [7] and in [8] was “inactive” in each case.
Take `O=C(O)C(Cl)(c1ccccc1)c1ccccc1`: the Potency in [1] is above 11.4 µM; in assay [5], above 46 µM; in assay [6], above 9.22 µM. For the same molecule, the activity change, negative = inhibition is 1.69% in assay [2] and 6.6% in assay [3]. Further, the activity, negative = inhibition in [4] was -5.62%. For the same molecule, the Potency result in assay [7] and in assay [8] was “inactive” each time.
For `c1ccc(CO[C@H]2NCCN2Cc2ccccc2)cc1`, the Potency in assay [1] was above 11.4 µM; in [5] it was above 46 µM; in assay [6], above 9.22 µM. Moreover, the activity change, negative = inhibition was 11% in assay [2] and 9.93% in assay [3]. Besides, in assay [4], the activity, negative = inhibition was 12.8%. Also, the Potency result in [7] and in assay [8] was “inactive” in each case.
Turning to `O=S(=O)(c1ccccc1)N1CCN(S(=O)(=O)c2ccccc2)c2ccccc21`, the Potency in [1] was above 11.4 µM; in assay [5], above 46 µM; in assay [6], above 9.22 µM. Further, the values for the activity change, negative = inhibition in [2] and in assay [3] were -16.4% and -13.6%, respectively. In addition, the activity, negative = inhibition in [4] was -7.57%. Moreover, the Potency result in [7] and in assay [8] was “inactive” in each case.
